# Assay outcomes deposited in PubChem BioAssay by several laboratories.
# CCHF vOTU inh-1: blocks the CCHF virus ovarian tumor domain protease | actives 0.55% (n = 370,000) | inhibition, % at 11.5 µM | CCHFV vOTU protease, Pep-AMC fluorescence | AID 651958; note: 0% = vehicle wells with enzyme and 100% = no enzyme wells
# RecA intein inh: inhibitors of M. tuberculosis RecA intein splicing; inhibition, % (concentration not given with the values); actives 0.75% (n = 290,000); P9WHJ3; cell-free RecA intein splicing, fluorescence; in the data active = inhibition above about 30%;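 note: 0% = vehicle wells and 100% = reference inhibitor control wells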
# Target sequence (P9WHJ3 whole entry, looked up): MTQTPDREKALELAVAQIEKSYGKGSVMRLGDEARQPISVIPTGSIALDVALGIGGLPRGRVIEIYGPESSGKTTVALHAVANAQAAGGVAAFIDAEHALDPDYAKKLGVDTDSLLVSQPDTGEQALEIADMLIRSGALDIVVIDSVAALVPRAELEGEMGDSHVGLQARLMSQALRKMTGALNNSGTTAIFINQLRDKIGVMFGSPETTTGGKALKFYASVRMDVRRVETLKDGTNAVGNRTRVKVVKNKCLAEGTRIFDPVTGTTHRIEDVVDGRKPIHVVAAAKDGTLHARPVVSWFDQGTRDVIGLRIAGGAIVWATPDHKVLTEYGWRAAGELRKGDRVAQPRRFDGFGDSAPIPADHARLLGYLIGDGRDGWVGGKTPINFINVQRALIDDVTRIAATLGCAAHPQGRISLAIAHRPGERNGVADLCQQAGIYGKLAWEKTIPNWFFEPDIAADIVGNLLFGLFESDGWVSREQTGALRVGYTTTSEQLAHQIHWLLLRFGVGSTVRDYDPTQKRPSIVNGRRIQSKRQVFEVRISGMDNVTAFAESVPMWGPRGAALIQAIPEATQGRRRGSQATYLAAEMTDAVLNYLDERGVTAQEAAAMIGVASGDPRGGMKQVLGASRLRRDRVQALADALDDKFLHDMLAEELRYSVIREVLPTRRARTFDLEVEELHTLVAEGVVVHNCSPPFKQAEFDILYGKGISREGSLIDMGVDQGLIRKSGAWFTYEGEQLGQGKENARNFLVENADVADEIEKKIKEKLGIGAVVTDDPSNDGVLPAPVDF
# Mtb BioA inh: inhibitors of Mycobacterium tuberculosis BioA enzyme; purified M. tuberculosis BioA enzyme, plate reader; actives 0.096% (n = 360,000); AID 602481; inhibition, % at 9.99 µM; in the data active = inhibition above about 40%
# BJeLR lethal: BJeLR cell viability loss; inhibition, % (no concentration beside the values); BJeLR (HRASV12) viability, CellTiter-Glo ATP luminescence, 48 h; actives 0.17% (n = 300,000); in the data active = inhibition above about 50%
# Mtb betalactam: beta-lactam sensitization of Mtb H37Rv; actives 0.27% (n = 330,000); AID 434955; M. tuberculosis H37Rv growth with meropenem, percent inhibition; inhibition, % at 25 µM; call rule not given here;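 note: growth measured after seven days incubation then overnight dye step; 0% = bacteria only wells and 100% = bacteria with antibiotic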
# Yp Topo-I inh: blocks Yersinia pestis topoisomerase I activity | AID 504884 | activity, % at 10 µM | Y. pestis Topo-I cleavage product accumulation, plate reader | actives 0.064% (n = 360,000); in the data active = activity above about 50%, passing the limit was not always enough
# CCHF vOTU inh-2: confirmation of CCHF virus vOTU protease inhibitors. shares compounds with CCHF vOTU inh-1. Recombinant CCHFV vOTU, Pep-AMC fluorescence. inhibition, % at 11.5 µM. actives 17% (n = 1,900)
# Starred values were filed as active, the others as inactive; ? = inconclusive; . = no result given. Rows were chosen to be rich in hits. Some 1.1% of all compounds tested hit in one or more screens of this group. Cut-off read from the data, not from the text of the source, unless noted: active = inhibition above about 30%; inactive = the rest.
SMILES,CCHF vOTU inh-1,RecA intein inh,Mtb BioA inh,BJeLR lethal,Mtb betalactam,Yp Topo-I inh,CCHF vOTU inh-2
CC(C)C(C(=O)NCc1ccco1)N(C(=O)CNS(=O)(=O)c1ccccc1)c1ccccc1 (stereo unspecified),33.9*,-0.3,1.0,1.2,-8.0,-10.1,-13.4
C[C@H]1CN([C@@H](C)CO)S(=O)(=O)c2ccc(-c3ccncc3)cc2O[C@@H]1CN(C)C(=O)C1CCCCC1,.,.,-0.4,.,.,.,.
CO[C@@H]1CN(C)C(=O)c2cc(NC(=O)C3CCCC3)ccc2OC[C@@H](C)N(C)C[C@@H]1C,.,.,3.3,.,.,.,.
CN(C)CC(=O)N[C@H]1CC[C@H](CC(=O)NCc2ccc(Cl)cc2)O[C@@H]1CO,.,.,-0.9,.,.,.,.
CCOC(=O)c1cc2c(C(F)(F)F)cc(-c3cccnc3)nc2o1,9.0,0.5,-0.1,0.1,-11.5,8.3,.
Cc1cccc(C(=O)N[C@@H](C)C(=O)N2CCN(c3ncccn3)CC2)c1,34.1*,.,-1.1,.,-4.1,-5.7,-26.8
S=c1[nH]nc(C2CCCCC2)n1/N=C/C=C/c1ccccc1,32.2*,3.2,-2.9,-10.9,1.9,0.9,8.2
Cc1ccc(C(=O)N2CCCC(Nc3ccc(F)cc3)C2)cc1C (stereo unspecified),30.3*,-0.3,5.6,-2.8,?,14.9,4.3
C[C@@H]1CCCCO[C@@H](CN(C)S(=O)(=O)c2ccccc2)[C@H](C)CN([C@H](C)CO)C(=O)c2cc(NS(=O)(=O)c3cccs3)ccc2O1,.,.,-1.2,.,.,.,.
CN(C)c1ccc(/C=C(/C#N)C(=O)NCc2ccccc2)o1,31.9*,-5.2,.,-4.4,0.4,-4.1,22.9
O=C(NC1CCCC1)c1ccc(CS(=O)Cc2ccccc2Cl)o1 (stereo unspecified),34.4*,0.1,0.5,1.2,-0.4,2.3,-19.1
O=C(c1ccc(COc2ccccc2Cl)o1)N1CCN(Cc2ccc3c(c2)OCO3)CC1,13.4,17.2,0.7,0.0,58.8,37.0,.
C/C(=N\NC(=O)c1cc(O)ccc1O)c1cccc(NC(=O)c2cccc(Cl)c2)c1,31.7*,-6.1,0.7,-4.3,-8.9,-15.6,-2.9
O=C(c1ccc(COc2ccc(Cl)cc2)o1)N1CCN(Cc2ccc3c(c2)OCO3)CC1,30.1*,13.3,-3.6,-11.6,90.3,22.9,6.3
O=c1c2ccccc2c(C=NC2CCN(Cc3ccccc3)CC2)c(O)n1Cc1ccc2c(c1)OCO2,30.6*,4.5,.,1.6,73.7,.,-16.3
CCc1cc(-c2onc(C)c2-c2cscn2)c(O)cc1OC,30.5*,2.0,.,-5.6,-1.0,8.7,-6.6
CO[C@H](CN(C)S(=O)(=O)c1ccc(Cl)cc1)[C@@H](C)CN(Cc1ccccc1Cl)[C@@H](C)CO,.,.,-0.3,.,.,.,.
Nc1ncc(Br)cc1S(=O)(=O)Nc1cc(C(F)(F)F)cc(C(F)(F)F)c1,31.8*,4.1,10.1,11.4,0.1,-0.5,13.0
CC1(Cc2cccc(C(F)(F)F)c2)C(=O)Nc2ccc(-c3ccc(F)c(Cl)c3)cc21 (stereo unspecified),31.9*,.,-1.0,.,.,8.7,-1.0
CC(NS(=O)(=O)c1c(N)n(C)c(=O)n(C)c1=O)c1ccccc1 (stereo unspecified),30.4*,0.9,-0.6,-28.0,-10.3,-7.1,-15.4
CC(NC(=O)CS(=O)(=O)c1ccccc1)c1ccccc1 (stereo unspecified),36.1*,3.0,-2.7,-7.3,-22.9,-1.2,-25.4
CC1CC1C(=O)N1CCN(S(=O)(=O)c2cc(C(F)(F)F)cc(C(F)(F)F)c2)CC1 (stereo unspecified),30.1*,.,-1.3,.,-2.5,-4.6,-10.8
CS(=O)(=O)Nc1ccc2c(c1)[C@H]1C[C@H](CC(=O)N3CCCCC3)O[C@H](CO)[C@H]1O2,.,.,-0.2,.,.,.,.
CC(=O)NC(c1cccc(F)c1)c1nc(-c2cc(F)cc(Cl)c2)cs1 (stereo unspecified),36.3*,.,-0.8,.,.,-1.0,-0.9
O=C1c2ccccc2-c2cccnc21,2.0,0.6,4.0,-1.7,-8.0,4.1,.
SMILES,CCHF vOTU inh-1,RecA intein inh,Mtb BioA inh,BJeLR lethal,Mtb betalactam,Yp Topo-I inh,CCHF vOTU inh-2
COc1ccc(N/C=C/C(=O)c2ccc(OC)c(OC)c2)cc1,6.5,.,0.1,-0.6,93.6,7.8,.
COc1cc(/C=C/c2[nH]c(=O)[nH]c(=O)c2[N+](=O)[O-])cc([N+](=O)[O-])c1O,12.7,-0.7,4.4,2.2,6.2,5.7,.
CC(=O)O[C@@H]1C=C[C@@H](C#Cc2ccc(C(C)(C)C)cc2)O[C@@H]1COC(=O)Nc1ccccc1,33.6*,.,.,.,.,.,-7.7
CC1=NN(c2ccccc2)C(=O)/C1=C\c1cc(C)n(-c2ccccc2)c1C,-5.4,0.3,.,-22.3,-2.8,-3.0,.
CC(=O)Oc1ccc(-c2csc(Nc3ccccn3)n2)cc1,42.1*,.,-0.5,.,.,-7.8,-1.9
O=C(C[C@H]1C=C[C@@H](NC(=O)Nc2ccc(F)cc2)[C@H](CO)O1)NCCN1CCCC1,.,.,1.1,.,.,.,.
O=C1NC[C@H](CCCCN2C[C@H](Cc3ccc(O)cc3)N(CC3CCCCC3)C(=O)C2=O)N(CCC2CCCCC2)C1=O,15.2,.,.,.,.,.,.
COc1cccc(NC(=O)N[C@H]2CC[C@H](CC(=O)NCc3ccncn3)O[C@@H]2CO)c1,.,.,-3.2,.,.,.,.
C[C@@H]1CN([C@H](C)CO)C(=O)c2cc(NC(=O)C3CCCCC3)ccc2O[C@@H](C)CCCCO[C@H]1CN(C)C(=O)c1ccccc1,.,.,-0.8,.,.,.,.
CO[C@@H]1CN(C)C(=O)c2cc(NC(C)=O)ccc2OC[C@H](C)N(C(=O)c2ccccc2F)C[C@H]1C,.,.,-0.4,.,.,.,.
CCCn1c(-c2ccccc2)cc(SC)c(C#N)c1=O,-11.4,1.6,.,6.8,5.5,-12.7,.
Cc1ccc2c(c1)c1c(n2CC(O)CNC2CCCCC2)CCCC1 (stereo unspecified),64.5*,4.8,-2.1,8.8,4.4,-16.1,-11.6
CCc1nnc(N/N=C/c2ccccc2Cl)n1N,84.3*,1.0,2.4,1.5,-2.7,-0.6,-15.9
O=C1NC(=Nc2ccccc2)S/C1=C\c1ccccc1,6.7,3.4,-2.5,5.8,4.3,3.7,.
CCC(=O)Nc1ccc2ccccc2c1,-9.9,1.5,-0.6,-6.8,93.0,2.8,.
NCC[C@H]1CC[C@@H](NC(=O)C2CCCC2)[C@H](CO)O1,.,.,-0.2,.,.,.,.
Nc1nc(Nc2ccccc2)n[nH]1,31.9*,-5.1,-0.8,-6.0,-9.7,0.7,-22.1
O=C1C=CC(=O)c2c(O)c(N3CCN(CCO)CC3)c(Cl)c(O)c21,101.7*,.,.,.,.,-38.5,97.8*
Clc1ccc(C(c2ccc(Cl)cc2)n2cc[n+](CC(OCc3ccc(Cl)cc3Cl)c3ccc(Cl)cc3Cl)c2)cc1 (stereo unspecified),40.9*,.,-0.4,.,100.1,29.5,25.2
Cc1cc(OCC(=O)NNC(=S)NC(=O)c2ccc(Br)o2)ccc1Cl,35.8*,-0.6,-1.4,.,1.4,-6.0,-14.0
CN=C(Nc1ccc(Cl)cc1)c1cccc(C(F)(F)F)c1,-2.8,-1.7,1.3,1.0,-11.2,11.5,.
